According to PubChem BioAssay (EPA / NIEHS):
“And” between values parts separate entries of the source, which are not always exact repeats. Equal values may be shown once. Records with an inconclusive call do not appear. The source made the active and inactive calls. Rule for the calls, unless noted: active = hit-call score of the fitted dose curve at least 0.9, where 1 is the maximum; inconclusive = response in the unintended direction; inactive = score below 0.9.

Legend:
[1] = CCTE_Shafer_MEA_dev_firing_rate_mean: CCTE's Neural Network Formation Assay for Mean Firing Rate, Shafer Lab (AID 2284031; active = hit-call score of the fitted dose curve at least 0.9, where 1 is the maximum; inactive = score below 0.9;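 for AC50: curve fitted for loss of firing so AC50 reflects decreased mean firing rate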)
Summary of the method: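 Steps: seed rat cortical cells (1.5 x 10^5/well) with laminin on PEI-coated MEA; dose day 0; record DIV 5/7/9/12, full media and compound exchange after DIV 5 and 9 recordings; compute well-mean firing rate AUC.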

[2] = CCTE_Shafer_MEA_dev_per_burst_spike_percent: CCTE's Neural Network Formation Assay for Percent of Spikes in a Burst, Shafer Lab (AID 2284032; active = hit-call score of the fitted dose curve at least 0.9, where 1 is the maximum; inactive = score below 0.9;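 for AC50: fitted as a decrease in burst spike percentage below DMSO baseline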)
Protocol: CCTE_Shafer_MEA_dev assay is conducted using Axion Biosystems 48 well microelectrode array (MEA) plates and Maestro recording system. Each well of the MEA plate contains a grid of 16 microelectrodes embedded in the culture surface. Electrically active cells, such as neurons, can be cultured over the electrodes, and electrical activity in these cells can be recorded extracellularly. The spontaneous firing of neurons is captured from each electrode on a microsecond timescale providing both temporally and spatially precise data. […] The CCTE_Shafer_MEA_dev assay uses primary cultures of rat cortical neurons. Recordings are made on days post-plating 5, 7, 9 and 12. As these cultures mature over time, neural networks develop functional activity and form cohesive networks in which electrical activity can be highly coordinated. CCTE_Shafer_MEA_dev_per_burst_spike_percent is 1 of 19 assay components of the CCTE_Shafer_MEA_dev assay. It measures the percentage of spikes (action potential firings) in a single-electrode burst (temporally-clustered group of spikes) as the total number spikes in bursts divided by the total number of spikes during a recording in a microelectrode array (MEA) using Axion Biosystems Maestro 768 channel amplifier with the AxIS adaptive spike detector. The percent of spikes in bursts is averaged across the actively bursting electrodes to report a well-mean value. To collapse across multiple recordings made on days post-plating 5, 7, 9 and 12, the trapezoidal area-under-the-curve of the component is calculated.Data from the assay component CCTE_Shafer_MEA_dev_per_burst_spike_percent was analyzed into 1 assay endpoint. This assay endpoint, CCTE_Shafer_MEA_dev_per_burst_spike_percent, was analyzed in the negative analysis fitting direction relative to DMSO as the negative control and baseline of activity. Using a type of functional reporter, gain or loss-of-signal activity can be used to understand electrical activity.
(§1) On the day prior to culture, each well was coated thoroughly with 150 uL of 0.05% polyethyleneimine (PEI, Sigma Cat P3143) in 50 mM HEPES (Sigma Cat H7523) at a pH of 8. The plate was incubated at 37C for one hour. PEI was rinsed out with 500 uL of sterile water three times. Plates were stored at 4C until the day of culture. This culture was plated at a seeding density of 1.5 x 10^5 cells/well on a 48-well MEA plate, prepared as described above. Cells were administered via a 25 uL media/laminin ([…]; Sigma Cat L2020-1MG) drop directly onto the microelectrode array, as adding the cells with the laminin results in better attachment than pre-coating with laminin. After 2 hours, an additional 475 uL of cortical media was added and the cells returned to the incubator. Exposure starts at day 0 of plating and is continued over twelve days of network development until the experiment is terminated. Cells are fed with fresh medium on DIV 5 and 9, following the recordings on those days. The entire volume of media in the well is exchanged and any vehicle or compound treatment is renewed. Complete details are found in OP-NHEERL/ISTD/SBB/TJS/2015-03-r0 (available on request, email shafer.tim@epa.gov). Measurement of the electrical activity is non-invasive, and recordings can be made from the same plate over multiple different days of the culture. In cortical neurons, this allows for the measurement of extracellular action potentials over the period during which networks form in the MEA plate.

[3] = CCTE_Shafer_MEA_dev_active_electrodes_number: CCTE's Neural Network Formation Assay for Number of Active Electrodes, Shafer Lab (AID 2284040);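 for AC50: potency for loss of active electrodes versus DMSO so lower counts are hits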
Summary of the method: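 Counts electrodes per well firing at least 5 spikes/min, recorded on days 5, 7, 9 and 12 in rat cortical cultures dosed continuously from plating (treatment refreshed DIV 5, 9). Value is the area under the curve over recordings, fitted downward relative to DMSO.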

[4] = CCTE_Shafer_MEA_dev_burst_rate: CCTE's Neural Network Formation Assay for Burst Rate, Shafer Lab (AID 2284042; active = hit-call score of the fitted dose curve at least 0.9, where 1 is the maximum; inactive = score below 0.9;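 for AC50: potency for loss of burst rate below DMSO control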)
Summary of the method: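 Cells plated, treated day 0; recorded DIV 5, 7, 9, 12; fed and re-treated DIV 5, 9. Endpoint: bursts per recording time, active-electrode well mean, trapezoidal AUC, fitted in decreasing direction against DMSO baseline.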

[5] = CCTE_Shafer_MEA_dev_bursting_electrodes_number: CCTE's Neural Network Formation Assay for Number of Bursting Electrodes, Shafer Lab (AID 2284043)
Protocol: CCTE_Shafer_MEA_dev assay is conducted using Axion Biosystems 48 well microelectrode array (MEA) plates and Maestro recording system. Each well of the MEA plate contains a grid of 16 microelectrodes embedded in the culture surface. Electrically active cells, such as neurons, can be cultured over the electrodes, and electrical activity in these cells can be recorded extracellularly. The spontaneous firing of neurons is captured from each electrode on a microsecond timescale providing both temporally and spatially precise data. […] The CCTE_Shafer_MEA_dev assay uses primary cultures of rat cortical neurons. Recordings are made on days post-plating 5, 7, 9 and 12. As these cultures mature over time, neural networks develop functional activity and form cohesive networks in which electrical activity can be highly coordinated. CCTE_Shafer_MEA_dev_bursting_electrodes_number is 1 of 19 assay components of the CCTE_Shafer_MEA_dev assay. It measures the number of electrodes in a well with a burst rate of at least 1 burst (temporally-clustered group of action potential firing) every 2 minutes during a recording in a microelectrode array (MEA) using Axion Biosystems Maestro 768 channel amplifier with the AxIS adaptive spike detector. To collapse across multiple recordings made on days post-plating 5, 7, 9 and 12, the trapezoidal area-under-the-curve of the component is calculated.Data from the assay component CCTE_Shafer_MEA_dev_bursting_electrodes_number was analyzed into 1 assay endpoint. This assay endpoint, CCTE_Shafer_MEA_dev_bursting_electrodes_number, was analyzed in the negative analysis fitting direction relative to DMSO as the negative control and baseline of activity. Using a type of functional reporter, gain or loss-of-signal activity can be used to understand electrical activity.
as §1

[6] = CCTE_Deisenroth_AIME_384WELL_CTox_Inactive: Cytotoxicity Assessment (CTOX) in CCTE's 384-well Estrogen Receptor Transactivation Assay without AIME metabolic competence (metabolism negative), Deisenroth Lab (AID 2284039);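 note: cell viability via live-cell protease substrate cleaved to fluorescent probe; cells exposed 24 h to medium preincubated 2 h with alginate-water beads without S9; loss of fluorescence signal means loss of viability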
Summary of the method: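 Metabolism-negative arm: chemicals (10-point, 0.002 - 200 uM) preincubated 2 h with alginate-water lids, medium moved onto VM7Luc4E2 cells for 24 h. Fluorescent live-cell protease readout; bidirectional curve fit.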

[7] = CCTE_Deisenroth_AIME_384WELL_CTox_Active: Cytotoxicity Assessment (CTOX) in CCTE's 384-well Estrogen Receptor Transactivation Assay with AIME metabolic competence (metabolism positive), Deisenroth Lab (AID 2284037);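 note: chemicals first conditioned 2 h by alginate-bound induced rat liver S9 before cells; activity means signal loss indicating cell death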
Summary of the method: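 Cytotoxicity in VM7Luc4E2 breast cells, 24 hour, measured as protease-substrate fluorescence loss, after 2-hour metabolic conditioning with induced rat hepatic S9 in alginate microspheres. Concentrations 0.002 - 200 uM, 10 points, bidirectional fitting.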

[8] = molecular target: Estrogen receptor (Homo sapiens) (UniProt P03372); assay: CCTE_Deisenroth_AIME_384WELL_LUC_Active: CCTE's 384-well Estrogen Receptor Transactivation Assay with AIME metabolic competence (ERTA luciferase; metabolism positive), Deisenroth Lab (AID 2284030)
Protocol: CCTE_Deisenroth_AIME_384WELL (AIME metabolism assay) is a cell-based, single-readout assay that uses VM7Luc4E2, a human mammary gland/breast cell line, with measurements taken at 24 hour after chemical dosing in a 384-well plate.CCTE_Deisenroth_AIME_384WELL_LUC_Active is one of four assay components measured or calculated from the CCTE_Deisenroth_AIME_384WELL assay. It is designed to make measurements of luciferase induction, a form of inducible reporter, as detected with bioluminescence signals by luciferase-coupled ATP quantitation technology.CCTE_Deisenroth_AIME_384WELL_LUC_Active is a component of the CCTE_Deisenroth_AIME_384WELL assay that measures the effect of retroftting the VM7Luc ERTA assay with the Alginate Immobolization of Metabolic Enzymes (AIME) metabolism method. AIME is optimized to impart phase I hepatic metabolism using phenobarbital/beta-naphthoflavone induced hepatic S9 from male Sprague Dawley rats. Parent chemicals are incubated for 2 hours in the AIME assay prior to transfer to the VM7Luc ERTA assay plate. […] This endpoint evaluates reporter induction in metabolism positive mode. Using a type of inducible reporter in VM7Luc cells, gain-of-signal activity can be used to understand changes in the reporter gene as they relate to xenobiotic metabolism and the gene ESR1. This assay endpoint, CCTE_Deisenroth_AIME_384WELL_LUC_Active, was analyzed in the positive analysis fitting direction relative to 17beta-estradiol as the positive control in the ERTA assay. To generalize the intended target to other relatable targets, this assay endpoint is annotated to the nuclear receptor intended target family, where the subfamily is steroidal.
The AIME procedure consists of a preparative "pre-stamping" step using a barium chloride/poly-L-lysine (PLL) solution followed by "stamping" the lid in alginate-hepatic S9 (metabolism positive) or alginate-water (metabolism negative) to form microspheres. […]

[9] = molecular target: Estrogen receptor (Homo sapiens) (UniProt P03372); assay: CCTE_Deisenroth_AIME_384WELL_LUC_Inactive: CCTE's 384-well Estrogen Receptor Transactivation Assay without AIME metabolic competence (ERTA luciferase; metabolism negative), Deisenroth Lab (AID 2284038);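 note: VM7Luc4E2 breast cells given medium preincubated 2 h with S9-free microspheres; hits raise estrogen receptor luciferase signal so potencies reflect agonists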
Summary of the method: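 VM7Luc4E2 ER transactivation, luciferase bioluminescence after 24 h, using medium pre-incubated 2 h with S9-free alginate microspheres. Concentrations 0.002–200 uM; gain of signal fitted relative to 17beta-estradiol.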

[10] = molecular target: Estrogen receptor (Homo sapiens) (UniProt P03372); assay: CCTE_Deisenroth_AIME_384WELL_LUC_Shift: CCTE's 384-well Estrogen Receptor Transactivation Assay with AIME metabolic competence data shift (ERTA luciferase; difference in metabolism positive and negative), Deisenroth Lab (AID 2284041; active = hit-call score of the fitted dose curve at least 0.9, where 1 is the maximum; inactive = score below 0.9;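 note: shift is response with S9 minus without S9 so positive means metabolism raised ER signal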)
Summary of the method: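 Test chemicals (0.002–200 uM, 10-point) were pre-incubated 2 h with alginate microspheres containing phenobarbital/beta-naphthoflavone-induced male Sprague Dawley rat liver S9 or water, then medium was transferred to VM7Luc4E2 cells for 24 h luciferase readout; shift = S9-positive minus S9-negative normalized response.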

Sequence of Estrogen receptor (Homo sapiens) (P03372 whole entry, looked up): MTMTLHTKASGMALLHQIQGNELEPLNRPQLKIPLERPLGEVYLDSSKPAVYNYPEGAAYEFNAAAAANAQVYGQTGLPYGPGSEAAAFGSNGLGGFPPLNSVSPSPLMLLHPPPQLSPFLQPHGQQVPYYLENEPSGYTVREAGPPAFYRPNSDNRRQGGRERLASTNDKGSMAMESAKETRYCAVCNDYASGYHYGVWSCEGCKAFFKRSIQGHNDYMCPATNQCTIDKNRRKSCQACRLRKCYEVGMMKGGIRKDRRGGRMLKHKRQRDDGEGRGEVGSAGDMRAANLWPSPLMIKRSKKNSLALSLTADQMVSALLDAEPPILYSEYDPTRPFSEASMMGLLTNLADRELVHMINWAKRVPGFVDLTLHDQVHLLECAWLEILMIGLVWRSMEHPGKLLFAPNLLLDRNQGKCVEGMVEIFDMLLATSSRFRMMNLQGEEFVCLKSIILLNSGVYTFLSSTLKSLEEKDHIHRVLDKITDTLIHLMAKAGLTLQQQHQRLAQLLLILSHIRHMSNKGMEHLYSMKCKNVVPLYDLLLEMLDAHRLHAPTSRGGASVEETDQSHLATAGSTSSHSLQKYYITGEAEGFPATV

CN(C)CCOC(C)(c1ccccc1)c1ccccn1 (stereo unspecified)
outcome [1]: inactive | outcome [2]: inactive | outcome [3]: inactive | outcome [4]: inactive | outcome [5]: inactive

FC(F)(F)COCC(F)(F)F
outcome [1]: inactive | outcome [2]: inactive | outcome [3]: inactive | outcome [4]: inactive

Nc1ccccc1[N+](=O)[O-]
outcome [6]: inactive

Oc1ccc2cc(SSc3ccc4cc(O)ccc4c3)ccc2c1
outcome [7]: inactive | outcome [6]: inactive

Nc1ccc(N)c2c1C(=O)c1ccccc1C2=O
AC50 [7]: 52 µM (active) | AC50 [6]: 28.9 µM (active)

CCCCCCCCCCCCCCN(CCO)CCO
outcome [7]: inactive

CS(C)=O
outcome [7]: inactive

CCOC(=O)C1OC1c1ccccc1 (stereo unspecified)
outcome [6]: inactive

CCCCCCC(C)(C)S
outcome [7]: inactive | outcome [6]: inactive

O=C(CC(=O)c1ccccc1)c1ccccc1
outcome [7]: inactive | outcome [6]: inactive

CC(C)CC(C)CC(O)CC(C)C (stereo unspecified)
outcome [7]: inactive | outcome [6]: inactive

O=C(O)c1ccc(O)cc1
outcome [6]: inactive

CN1C(=O)c2ccccc2C1=O
outcome [6]: inactive

COCCOCCOCCO
outcome [1]: inactive | outcome [2]: inactive | outcome [7]: inactive | outcome [6]: inactive | outcome [3]: inactive | outcome [4]: inactive | outcome [5]: inactive

O=P(O)(O)O
outcome [7]: inactive | outcome [6]: inactive

CCCCCCCCSCCO
outcome [7]: inactive | outcome [6]: inactive

CCCCCCCCCCCC(=O)OCC(O)CO (stereo unspecified)
outcome [8]: inactive | AC50 [7]: 0.0666 µM (active) | outcome [9]: inactive | outcome [6]: inactive | outcome [10]: inactive

O=[N+]([O-])c1ccc(O)cc1C(F)(F)F
AC50 [7]: 62.2 µM (active) | AC50 [6]: 34.9 µM (active)

O=C1NC2NC(=O)NC2N1 (stereo unspecified)
outcome [7]: inactive

Clc1ccc(C(c2ccccc2Cl)C(Cl)Cl)cc1 (stereo unspecified)
AC50 [7]: 100 µM (active) | AC50 [6]: 152 µM (active)

COCCc1ccc(OCC(O)CNC(C)C)cc1 (stereo unspecified)
outcome [1]: inactive | outcome [2]: inactive | outcome [3]: inactive | outcome [4]: inactive | outcome [5]: inactive

CCC(=O)O[C@@H]1C[C@H]2CC[C@]1(C)C2(C)C
outcome [7]: inactive

C=C(C)[C@@H]1CC=C(C)C(=O)C1
outcome [6]: inactive

CCCCC(CC)COC(C)=O (stereo unspecified)
outcome [7]: inactive

CCCCCCCCC=CCCCCCCCC1=NCCN1CCO
outcome [7]: inactive | outcome [6]: inactive

O=C1OC(=O)c2c(Cl)c(Cl)c(Cl)c(Cl)c21
outcome [7]: inactive | outcome [6]: inactive

CS(=O)(=O)OCCCCOS(C)(=O)=O
outcome [8]: inactive | outcome [1]: inactive | outcome [2]: inactive | outcome [9]: inactive | outcome [3]: inactive | outcome [10]: inactive | outcome [4]: inactive | outcome [5]: inactive

OCc1cccc(Oc2ccccc2)c1
outcome [7]: inactive

COc1ccccc1N=Nc1c(S(=O)(=O)O)cc2cc(S(=O)(=O)O)cc(NC(C)=O)c2c1O
outcome [7]: inactive | AC50 [6]: 42.9 µM (active)

Nc1ccc2cc(S(=O)(=O)O)cc(O)c2c1N=Nc1ccccc1C(F)(F)F
AC50 [7]: 46.4 µM (active) | AC50 [6]: 38.2 µM (active)

CCNCCO
outcome [7]: inactive

C=CC(C)(O)CCC=C(C)C (stereo unspecified)
outcome [7]: inactive | outcome [6]: inactive

CCCCC(CC)COC(=O)c1ccc(O)cc1 (stereo unspecified)
outcome [7]: inactive | AC50 [6]: 61.6 µM (active)

Oc1c(Cl)cc(Cl)c(Cl)c1Cc1c(O)c(Cl)cc(Cl)c1Cl
AC50 [1]: 894 nM (active) and 1.28 µM (active) | AC50 [2]: 1.16 µM (active) and 954 nM (active) | AC50 [3]: 1.02 µM (active) and 1.07 µM (active) | AC50 [4]: 976 nM (active) and 688 nM (active) | AC50 [5]: 919 nM (active) and 769 nM (active)

CC(C)CCCCCCc1ccc(OCCOCCO)cc1
outcome [8]: inactive | outcome [7]: inactive | outcome [9]: inactive | outcome [6]: inactive | outcome [10]: inactive
